In the supplement of paper PMC8371130:
Where a name gives a salt, the structure may show the parent alone.

Tested on: HL-1
Test: relative cell viability (CellTiter-Glo) vs DMSO control (% of DMSO control); higher = more viable cells
In short: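 In 384-well plates, 1000 HL-1 mouse atrial cardiomyocytes per well were plated with compounds at 40, 200, 1000 or 5000 nM in 0.01% DMSO. Hypoxia at 1% O2 for 48 h began one day later and was followed by 24 h of reoxygenation, with parallel plates held in normoxia. CellTiter-Glo luminescence gave cell viability relative to vehicle-treated control cells.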

[1] = oxygen condition: hypoxia 48 h (1% O2) + reoxygenation 24 h, 40 nM
[2] = oxygen condition: hypoxia 48 h (1% O2) + reoxygenation 24 h, 200 nM
[3] = oxygen condition: hypoxia 48 h (1% O2) + reoxygenation 24 h, 1000 nM
[4] = oxygen condition: hypoxia 48 h (1% O2) + reoxygenation 24 h, 5000 nM
[5] = oxygen condition: normoxia 72 h, 40 nM
[6] = oxygen condition: normoxia 72 h, 200 nM
[7] = oxygen condition: normoxia 72 h, 1000 nM
[8] = oxygen condition: normoxia 72 h, 5000 nM

SMILES | relative cell viability [1] | relative cell viability [2] | relative cell viability [3] | relative cell viability [4] | relative cell viability [5] | relative cell viability [6] | relative cell viability [7] | relative cell viability [8]
Nc1nnc(-c2cccc(Cl)c2Cl)c(N)n1 [Lamotrigine] | 107 | 102 | 108 | 117 | 106 | 96.1 | 115 | 117
C=C1CC[C@H](O)C/C1=C/C=C1\CCC[C@]2(C)[C@@H]([C@H](C)CCCC(C)(C)O)CC[C@@H]12 [Calcifediol] | 112 | 106 | 106 | 109 | 103 | 104 | 114 | 117
CCOCC(O)COc1ccc(NC(=O)CC[S+](C)C)cc1 (stereo not drawn) [Suplatast tosylate] | 106 | 103 | 99.4 | 107 | 101 | 101 | 108 | 120
NCCS [Cysteamine HCl] | 101 | 108 | 109 | 106 | 102 | 102 | 106 | 111
CC[C@@H](CO)NCCN[C@@H](CC)CO [Ethambutol HCl] | 100 | 93.4 | 102 | 112 | 90.2 | 91.3 | 102 | 3.47
CCCCNc1ccc(C(=O)OCCN(C)C)cc1 [Tetracaine hydrochloride] | 97.8 | 104 | 107 | 106 | 103 | 106 | 111 | 108
CN1C2=CC(=O)/C(=N\NC(N)=O)C=C2CC1S(=O)(=O)O (stereo not drawn) [Carbazochrome sodium sulfonate] | 99 | 97 | 101 | 112 | 95 | 102 | 89.9 | 108
CN1CCOC(c2ccccc2)c2ccccc2C1 (stereo not drawn) [Nefopam HCl] | 95.1 | 74.3 | 43.9 | 93.2 | 60.3 | 45.5 | 44.4 | 68.8
Cc1ccc(C(=O)Nc2ccc(CN3CCN(C)CC3)c(C(F)(F)F)c2)cc1C#Cc1cnc2cccnn12 [Ponatinib] | 105 | 108 | 113 | 107 | 103 | 103 | 105 | 106
Cc1cccc(Nc2ccccc2C(=O)O)c1C [Mefenamic acid] | 96.6 | 93.4 | 102 | 113 | 100 | 105 | 111 | 110
C#C[C@]1(O)CC[C@H]2[C@@H]3CCc4cc(OC)ccc4[C@H]3CC[C@@]21C [Mestranol] | 101 | 106 | 101 | 101 | 99.9 | 97.3 | 103 | 85.7
CCCCc1oc2ccc(NS(C)(=O)=O)cc2c1C(=O)c1ccc(OCCCN(CCCC)CCCC)cc1 [Dronedarone HCl] | 99.9 | 99.6 | 102 | 105 | 99.8 | 110 | 102 | 95
COc1cccc2c1C(=O)c1c(O)c3c(c(O)c1C2=O)C[C@@](O)(C(=O)CO)C[C@@H]3O[C@H]1C[C@H](N)[C@@H](O)[C@H](C)O1 [Epirubicin Hydrochloride] | 96.8 | 102 | 107 | 91.5 | 93.5 | 97.6 | 91.7 | 96.4
COc1ccccc1OCC(O)COC(N)=O (stereo not drawn) [Methocarbamol] | 104 | 107 | 108 | 119 | 101 | 112 | 106 | 114
O=c1oc2cc(O)ccc2s1 [Tioxolone] | 106 | 104 | 108 | 110 | 107 | 109 | 113 | 106
NC(=O)c1cn(Cc2c(F)cccc2F)nn1 [Rufinamide] | 103 | 106 | 109 | 112 | 106 | 106 | 111 | 112
O=C(CCCN1CCN(c2ccccn2)CC1)c1ccc(F)cc1 [Azaperone] | 107 | 104 | 102 | 103 | 102 | 107 | 110 | 111
CC(=O)OCC(=O)NCCCOc1cccc(CN2CCCCC2)c1 [Roxatidine acetate HCl] | 105 | 104 | 99.8 | 114 | 110 | 102 | 107 | 108
C[C@@H](O[C@H]1OCCN(Cc2nn(P(=O)(O)O)c(=O)[nH]2)[C@H]1c1ccc(F)cc1)c1cc(C(F)(F)F)cc(C(F)(F)F)c1 [Fosaprepitant dimeglumine] | 104 | 105 | 119 | 108 | 113 | 129 | 130 | 105
C=C1CC[C@H](O)C/C1=C/C=C1\CCC[C@]2(C)[C@@H]([C@H](C)CCCC(C)C)CC[C@@H]12 [Vitamin D3] | 104 | 89.6 | 54.7 | 109 | 94.8 | 70.8 | 66.2 | 116
COc1c2ccoc2cc2oc(=O)ccc12 [Bergapten] | 101 | 104 | 107 | 109 | 99.2 | 96.6 | 109 | 103
